Our source for the z-score, activity, negative = inhibition and Potency values is PubChem BioAssay (NCATS).

The nature of assay [1]: qHTS for identification of novel therapeutic agents for treatment of microphthalmiaassociated transcription factor (MiT) renal cell carcinoma (RCC) (AID 1963991). The note with it: CellTiter-Glo, 48 h, stronger effect = lower value. The essentials: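 Three TFE3-fusion RCC cell lines (UOK109, UOK124, UOK145), 500 cells/well, were exposed to the 1912-compound MIPE 4.0 library for 48 hours at 37 C. Viability was read by CellTiter-Glo luminescence, normalised to DMSO (100%) and empty wells (0%), with 11-concentration curve fits.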

Assay [2] in a line: qHTS profiling for inhibitors of Plasmodium falciparum proliferation (AID 504749). Further: nearly all actives have a fitted effect of over 60% in size. Further: potency means the concentration at half of the fitted maximal effect.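 On activity, negative = inhibition: 0% = DMSO vehicle and full inhibition = artemisinin control.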 The note with it: P. falciparum in erythrocytes, SYBR Green DNA, 72 h. An outline of the steps: (§1)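 Three-day growth assay of blood-stage parasites in erythrocytes (0.3% parasitemia, 2.5% hematocrit) at 37 C, 5% CO2, quantified by SYBR Green DNA staining after overnight detergent lysis.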
A general note: Quantitative high-throughput screening tests each substance at several concentrations.

A further assay relates to 3D7. The assay is described as above. The note with it: P. falciparum in erythrocytes, SYBR Green DNA, 72 h; series mostly up to 28.7 µM. The essentials:
as §1

The test system of the next assay is 7G8. Described as above. The conditions noted are these: P. falciparum in erythrocytes, SYBR Green DNA, 72 h; series mostly up to 28.7 µM. An outline of the steps:
as §1

The test system of a further assay is AA1029. The assay is described as above. The note with it: P. falciparum in erythrocytes, SYBR Green DNA, 72 h; series mostly up to 28.7 µM. An outline of the steps:
as §1

In the next assay the test system is AS120. The description is as above. The note with it: P. falciparum in erythrocytes, SYBR Green DNA, 72 h; series mostly up to 28.7 µM. The essentials:
as §1

The test system of the next assay is ATS189. The assay is described as above. The conditions noted are these: P. falciparum in erythrocytes, SYBR Green DNA, 72 h; series mostly up to 28.7 µM. An outline of the steps:
as §1

The test system of a further assay is ATS95. The assay is described as above. The note with it: P. falciparum in erythrocytes, SYBR Green DNA, 72 h; series mostly up to 28.7 µM. An outline of the steps:
as §1

For a further assay, the system named is C2A. The description is as above. The conditions noted are these: P. falciparum in erythrocytes, SYBR Green DNA, 72 h; series mostly up to 28.7 µM. An outline of the steps: as §1
The next assay deals with CP185. The assay is described as above. The note with it: P. falciparum in erythrocytes, SYBR Green DNA, 72 h; series mostly up to 28.7 µM. An outline of the steps:
as §1

For another assay, the system named is CP191. The description is as above. The note with it: P. falciparum in erythrocytes, SYBR Green DNA, 72 h; series mostly up to 28.7 µM. The essentials: as §1
The subject of the next assay is CP192. The assay is described as above. The conditions noted are these: P. falciparum in erythrocytes, SYBR Green DNA, 72 h; series mostly up to 28.7 µM. The essentials: as §1
In another assay the test system is CP194. The description is as above. The note with it: P. falciparum in erythrocytes, SYBR Green DNA, 72 h; series mostly up to 28.7 µM. The essentials: as §1
The subject of a further assay is CP201. Described as above. The conditions noted are these: P. falciparum in erythrocytes, SYBR Green DNA, 72 h; series mostly up to 28.7 µM. An outline of the steps:
as §1

Another assay relates to CP203. The description is as above. The conditions noted are these: P. falciparum in erythrocytes, SYBR Green DNA, 72 h; series mostly up to 28.7 µM. The essentials:
as §1

For the next assay, the system named is CP211. The assay is described as above. The note with it: P. falciparum in erythrocytes, SYBR Green DNA, 72 h; series mostly up to 28.7 µM. The essentials:
as §1

In a further assay the test system is CP215. The assay is described as above. The conditions noted are these: P. falciparum in erythrocytes, SYBR Green DNA, 72 h; series mostly up to 28.7 µM. The essentials:
as §1

Another assay deals with CP217. The assay is described as above. The note with it: P. falciparum in erythrocytes, SYBR Green DNA, 72 h; series mostly up to 28.7 µM. The essentials: as §1
The test system of the next assay is CP237. The description is as above. The conditions noted are these: P. falciparum in erythrocytes, SYBR Green DNA, 72 h; series mostly up to 28.7 µM. The essentials: as §1
Another assay has as its system CP238. Described as above. The note with it: P. falciparum in erythrocytes, SYBR Green DNA, 72 h; series mostly up to 28.7 µM. The essentials:
as §1

Where [3] appears, read: TFE3-RCC UOK109 viability, measured here: UOK109 Z-AUC.
Where [4] appears, read: TFE3-RCC viability, measured here: UOK124 Z-AUC.
[5] abbreviates: TFE3-RCC viability, measured here: UOK145 Z-AUC.
Where [6] appears, read: at 28.7 µM (top of the series), parasite line A.
Where [7] appears, read: at 28.7 µM (top of the series), parasite line B.

Records with an inconclusive call do not appear. Active and inactive are the calls of the source. The call rests on the fitted dose curve; in most records, active means well fitted inhibition curve with a large enough effect; inconclusive means small, poorly fitted or top-dose-only effect; inactive means flat fitted curve, though single readings scatter.

In the case of `O=C(O)c1cccnc1Nc1cccc(C(F)(F)F)c1`, the figures for the z-score in [1] (setting [3]), in assay [1] (setting [4]) and in [1] (setting [5]) were 0.327, 0.739 and 0.463, respectively. Further, the activity, negative = inhibition is 8.39% (inactive) in assay [2] (setting [6]) and 13.5% (inactive) in assay [2] (setting [7]). Besides, the Potency entry in the assay on 3D7, in the assay with 7G8, with AA1029, with AS120, in the assay with ATS189 and in the assay with ATS95 was “inactive” in each case. Further, the Potency result in the assay on C2A, in the assay with CP185, in the assay with CP191, in the assay on CP192, in the assay on CP194 and in the assay on CP201 was “inactive” each time. The Potency result with CP203, with CP211, in the assay with CP215, in the assay with CP217, with CP237 and in the assay with CP238 was “inactive” each time.
As for `N=C(N)c1ccc2cc(OC(=O)c3ccc(N=C(N)N)cc3)ccc2c1`, the z-score was 0.107 in assay [1] (setting [3]), -0.0134 in assay [1] (setting [4]) and 0.0541 in assay [1] (setting [5]). Also, the Potency in the assay on 7G8 is 11.2 µM (active); with CP191, 3.98 µM (active); in the assay on CP237, 7.08 µM (active). The Potency entry with CP192 was “inactive”.
For the compound `CCCCCCCCCCCCCCCCCCCCCCO`, the z-score stood at 0.385 in [1] (setting [3]), 0.0399 in assay [1] (setting [4]) and 0.476 in assay [1] (setting [5]). The activity, negative = inhibition in assay [2] (setting [6]) was -0.041% (inactive); in [2] (setting [7]), -11.9% (inactive). Also, the Potency entry with 3D7, in the assay on 7G8, with AA1029, with AS120, with ATS189 and in the assay with ATS95 was “inactive” each time. Moreover, the Potency entry in the assay on C2A, in the assay on CP185, in the assay with CP191, in the assay with CP192, in the assay with CP201 and in the assay with CP203 was “inactive” in each case. Moreover, the Potency result in the assay on CP211, in the assay with CP215, in the assay with CP217, in the assay on CP237 and with CP238 was “inactive” in each case.
For the compound `Cc1c(OCC(F)(F)F)ccnc1CS(=O)c1nc2ccccc2[nH]1` (centres undefined), the z-score in assay [1] (setting [3]) was 0.51; in assay [1] (setting [4]), 0.775; in [1] (setting [5]), 0.275. Also, the activity, negative = inhibition is -19.3% (inactive) in [2] (setting [6]) and -5.11% (inactive) in assay [2] (setting [7]). Also, the Potency entry in the assay with 3D7, in the assay on AA1029, in the assay on AS120, in the assay with ATS189, with ATS95 and in the assay on C2A was “inactive” each time. Besides, the Potency entry with CP185, in the assay with CP191, in the assay with CP192, in the assay on CP194, with CP201 and in the assay with CP203 was “inactive” in each case. Besides, the Potency result in the assay with CP211, in the assay with CP215, in the assay on CP217, in the assay on CP237 and with CP238 was “inactive” throughout.
Take `COc1cc(OC)c(C(=O)CCCN2CCCC2)c(OC)c1`: the values for the z-score in assay [1] (setting [3]), in [1] (setting [4]) and in assay [1] (setting [5]) were 1.14, 0.362 and -0.41, respectively. Also, the activity, negative = inhibition was 17.5% (inactive) in assay [2] (at 12.8 µM (top of the series), parasite line A) and 11% (inactive) in assay [2] (at 12.8 µM (top of the series), parasite line B). Moreover, the Potency result in the assay with 3D7, with 7G8, with AA1029, in the assay on AS120, with ATS189 and in the assay with ATS95 was “inactive” each time. Besides, the Potency entry with C2A, in the assay on CP185, in the assay with CP191, in the assay on CP192, in the assay with CP194 and in the assay on CP201 was “inactive” each time. For the same compound, the Potency result with CP203, in the assay with CP211, with CP215, in the assay with CP217, in the assay with CP237 and in the assay with CP238 was “inactive” throughout.
Consider `Cc1cc2c(s1)Nc1ccccc1N=C2N1CCN(C)CC1`, for which the z-score in [1] (setting [3]) came to 0.52; in assay [1] (setting [4]), 0.714; in [1] (setting [5]), 0.593. The activity, negative = inhibition was 6.07% (inactive) in assay [2] (setting [6]) and 8.04% (inactive) in assay [2] (setting [7]). The Potency result in the assay with 3D7, in the assay on AA1029, in the assay with AS120, with ATS189, in the assay with ATS95 and in the assay on C2A was “inactive” in each case. Further, the Potency entry with CP185, in the assay on CP191, in the assay on CP192, in the assay on CP194, in the assay with CP201 and in the assay on CP203 was “inactive” throughout. The Potency result in the assay with CP211, with CP215, in the assay with CP217, in the assay with CP237 and with CP238 was “inactive” throughout.
